48 compounds from publication PMC13083723 (Patterns, 2026) can be followed below.

The structures appear in SMILES notation. In all, about 5,400 compounds went through this assay and about 190 (3.5%) showed an effect of 50% or more. This excerpt belongs to a sample that is enriched for strong results. Non-standard residues stand in square brackets, D forms with d. Residues, ends and D or L forms follow the SMILES beside them.

The test has as its system Vero-E6. Kind of test: primary screen, phospholipidosis by LipidTOX staining; higher = more effect of the substance. The note with it: 10 µM. In short, it runs like this: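 Drug-induced phospholipidosis detected with HCS LipidTOX Red reagent in Vero-E6 cells. Compounds tested at 10 μM, with amiodarone (10 μM) as positive control and DMSO (0.1 v/v %) as vehicle.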
In the case of `O[C@@H]1CO[C@H]2[C@@H]1OC[C@@H]2O`, the result_ITMP is given as -0.79%.
Regarding `C=C[C@@]1(C)CC(=O)[C@]2(O)[C@@]3(C)[C@@H](O)CCC(C)(C)[C@@H]3C(OC(=O)CCN(C)C)C(OC(C)=O)[C@@]2(C)O1` (stereo partly drawn), the result_ITMP is 4.63%.
With `COc1cc2c3cc1Oc1cc(ccc1O)C[C@@H]1c4c(cc(OC)c(O)c4Oc4ccc(cc4)C[C@@H]3N(C)CC2)CC[N+]1(C)C` the figure was -3.39%.
The figure for `C=C1/C(=C\C=C2/CCC[C@]3(C)[C@@H]([C@H](C)CCCC(O)(C(F)(F)F)C(F)(F)F)CC[C@@H]23)C[C@@H](O)C[C@@H]1O` is 0.82%; for `C[C@H](CCC(=O)O)[C@H]1CC[C@H]2[C@@H]3C[C@H](O)[C@@H]4C[C@H](O)CC[C@]4(C)[C@H]3CC[C@]12C` it is 1.59%; for `O=C(CN1CCN(Cc2ccc3c(c2)OCO3)CC1)N1c2ccccc2Sc2ccccc21` it is 15.4%.
With `CN(C)CCCN1c2ccccc2Sc2ccccc21` the figure was 37.7%.
Consider `O=S(=O)(NCCNC/C=C/c1ccc(Br)cc1)c1cccc2cnccc12`, for which the result_ITMP is 60.8%.
The figure for `COC(=O)N[C@H](C(=O)N1CCC[C@H]1c1ncc(-c2ccc3c(c2)O[C@@H](c2ccccc2)n2c-3cc3cc(-c4cnc([C@@H]5CCCN5C(=O)[C@@H](NC(=O)OC)C(C)C)[nH]4)ccc32)[nH]1)C(C)C` is 3.24%; for `Cc1ccc(NC(=O)c2cccc(N(C)C)c2)cc1NC(=O)c1ccc(O)cc1` it is -6.05%; for `CN[C@@H]1C[C@@H](c2ccc(Cl)c(Cl)c2)c2ccccc21` it is 71.1%.
For the compound `O=C(C1CCCCC1)N1CC(=O)N2CCc3ccccc3C2C1` (stereo not drawn), the result_ITMP is -5.83%.
With `Nc1ncnc2c1ncn2C1OC2COP(=O)([O-])OC2C1O` (stereo not drawn) the figure was -10.8%; with `O=C([O-])CN1CCN(CC(=O)[O-])CCN(C(CO)C(O)CO)CCN(CC(=O)[O-])CC1.[Gd+3]` (stereo not drawn), -1.16%.
With `CCCCCCCCCC(=O)O[C@H]1CC[C@H]2[C@@H]3CCC4=CC(=O)CC[C@@H]4[C@H]3CC[C@]12C` the figure was -0.22%; with `CC(=O)N[C@@H]1C[C@H](O)[C@@H](CO)O[C@H]1O[C@H]1[C@H](O)[C@@H](O)[C@H](O)O[C@@H]1C(=O)[O-]`, -0.41%.
Turning to `CC(O)COC[C@H]1OC2O[C@H]3[C@H](O)[C@@H](O)C(O[C@H]4[C@H](O)[C@@H](O)C(O[C@H]5[C@H](O)[C@@H](O)C(O[C@H]6[C@H](O)[C@@H](O)C(O[C@H]7[C@H](O)[C@@H](O)C(O[C@H]8[C@H](O)[C@@H](O)C(O[C@H]1[C@H](O)[C@H]2O)O[C@@H]8COCC(C)O)O[C@@H]7COCC(C)O)O[C@@H]6COCC(C)O)O[C@@H]5COCC(C)O)O[C@@H]4COCC(C)O)O[C@@H]3COCC(C)O` (stereo partly drawn), the result_ITMP stood at -3.69%.
With `CCOc1ccc(/N=C(/C)Nc2ccc(OCC)cc2)cc1` the figure was 3.29%.
For `C#C[C@]1(O)CC[C@H]2[C@@H]3CCC4=CC(=O)CC[C@@H]4C3CC[C@@]21CC` (stereo partly drawn), the result_ITMP is listed as -2.07%.
On to `C[C@]12CCC(=O)C=C1CCC1C2[C@@H](O)C[C@@]2(C)C1CC[C@]2(O)C(=O)COC(=O)CCC(=O)O` (stereo partly drawn), for which the result_ITMP is recorded as -1.39%.
With `COc1cc(N)c(Cl)cc1C(=O)OCCCN1CCCCC1` the figure was 0.68%; with `Cc1ccc(S(=O)(=O)[N-]Cl)cc1`, -2.26%; with `CC(C)c1cnn2c(NCc3ccccc3)cc(NCCCCCCN)nc12`, 53.6%.
The figure for `CN(C)CC[C@@H](c1ccc(Cl)cc1)c1ccccn1` [R4A_0004036_001 / SPE_K39462424] is 22.6%.
With `CC(Cc1cccc(C(F)(F)F)c1)NCCOC(=O)c1ccccc1` (stereo not drawn) the figure was 6.92%; with `C[C@]12CC[C@H](O)C[C@H]1CC[C@@H]1[C@@H]2CC[C@]2(C)[C@@](O)(c3ccoc3)CC[C@]12O`, -7.29%.
Regarding `N#CN/C(=N\c1ccncc1)NCCCCCCOc1ccc(Cl)cc1`, the result_ITMP is on record as 0.38%.
With `CN1CCN(C(c2ccccc2)c2ccc(Cl)cc2)CC1` (stereo not drawn) the figure was 44.4%; with `C[C@H](NC(=O)[C@@H](Cc1c[nH]c2ccccc12)NC(=O)[C@@H](N)Cc1cnc[nH]1)C(=O)N[C@@H](Cc1c[nH]c2ccccc12)C(=O)N[C@H](Cc1ccccc1)C(=O)N[C@@H](CCCCN)C(N)=O` (H-H[dW]AW[dF]K-NH2), -2.53%; with `CCCCN1CCC(CCC(=O)c2cc(Cl)c(N)cc2OC)CC1`, 5.01%.
The figure for `CCC(=O)O[C@H]1CCC2C3CCC4=CC(=O)CC[C@]4(C)C3CC[C@@]21C` (stereo partly drawn) is 5.62%; for `COC(=O)[C@]12CCC(C)(C)C[C@H]1[C@H]1C(=O)C=C3[C@@]4(C)C=C(C#N)C(=O)C(C)(C)[C@@H]4CC[C@@]3(C)[C@]1(C)CC2` it is -10.9%.
With `C[C@@H]([C@H](O)c1ccc(O)cc1)N1CCC(Cc2ccccc2)CC1.C[C@H]([C@@H](O)c1ccc(O)cc1)N1CCC(Cc2ccccc2)CC1` the figure was 8.99%; with `Clc1cccc(N2CCNCC2)c1`, 4.14%.
With `CC(=O)C(=O)[O-]`, the result_ITMP is -8.52%.
The figure for `CC(N)Cc1c[nH]c2ccc(O)cc12` (stereo not drawn) is -1.42%; for `COc1ccc(CCNCc2ccc(OCc3ccc(Cl)nc3)c(OC)c2)cc1OC` it is 59.3%; for `COc1cccc(CCc2ccccc2OCC[C@@H]2C[C@@H](O)CN2C)c1` it is 90.4%.
With `CCOC(=O)OC(C)OC(=O)C1N2C(=O)C(NC(=O)[C@H](N)c3ccccc3)C2SC1(C)C` (stereo partly drawn) the figure was -2.51%; with `CC(C)N(C[C@H]1O[C@@H](n2cnc3c(N)ncnc32)[C@H](O)[C@@H]1O)C1CC(CCc2nc3cc(C(C)(C)C)ccc3[nH]2)C1` (stereo partly drawn), -3.75%; with `CS(=O)(=O)CCNCc1ccc(-c2ccc3ncnc(Nc4ccc(OCc5cccc(F)c5)c(Cl)c4)c3c2)o1`, 91.4%.
Turning to `CN1CCN(C2=Nc3ccccc3Sc3ccc(Cl)cc32)CC1`, the result_ITMP was 26.7%.
With `O=C([O-])c1ccccc1Nc1cc(Cl)ccc1C(=O)[O-]` the figure was -3.54%.
The figure for `CC(N)Cc1c[nH]c2ccc(OCc3cccs3)cc12` (stereo not drawn) is 55.2%.
For `CCCCCCCCCC(=O)OCCN1CCN(CCCN2c3ccccc3Sc3ccc(C(F)(F)F)cc32)CC1`, the result_ITMP was 5.56%.
With `CCN(CC)CCO[C@H]1CC[C@@]2(C)C(=CC[C@@H]3[C@@H]2CC[C@]2(C)C(=O)CC[C@@H]32)C1` the figure was 61%.
In the case of `Nc1ccc(C(=O)[O-])c(O)c1`, the result_ITMP is -0.28%.
With `CC1(C)[C@H]2CC[C@@]1(C)[C@H](O)[C@@H]2O` the figure was -3.19%.
